Among the data in article PMC12864922, “TDP-43 directly inhibits mRNA accumulation in neurites through modulation of mRNA stability” are binding signal values, retold here.

B1: ENSMUSG00000058297.560|Spock2|93:97;225:231 (ssRNA)
RNA: GGGAGUUCUACAGUCCGACGAUCGCUUCGAUAUCCGCAUGCUAACCUGGGGGUGCAAAAGGAGAUUCAAGACAUCCGUACCAAGUCAGGCAGAGCUACCCGCUUCUCAGCCCGUGUCCCACUUAAAACCGUCCGAACACAAAUCACUGAGCUUAGAGUUAAACAUUGUGGUCAAGUGCUUGGGUUCCGUCUGUAGAUUUAAGUGCUGACGUUGUAUCUCUCAGUAAUUUUAGAUGUCUUUUAAAAAAUCUGAACAAGUGUUAGACCCCACACACCGUUGGUGGGCACUCAAGCAUCCCGUGGGCUCUUGCGGUCGCACUAGUGUGGAAUUCUCGGGUGUCAAGG
B2: ENSMUSG00000042529.275|Kcnj12 (ssRNA)
RNA: GGGAGUUCUACAGUCCGACGAUCGCUUCGAUAUCCGCAUGCUAUUACCUGCCACUCACCUCUCUAUCUAGUUGUCGAGUCUAGGGAAGGGCAGAGGGUGGGUCCUGGCCACUGGGUGCCACUGUGGGAGCCGGGGCACCUGUCAUUCUUUCUGAGUAGGUGGGCCUGUAUCCAGAGCAGGGUCUAGGGGCUCCUGCUCCCGGCUCAUCUCAGUGGCCUGAAGCAUUCAAAACUCUAGCCAGCCCCAUCCUCCUCCCUGCCAGAAUGGUCCAGUCCCUGGGCCCUGCUGGAGAGCAGCUCAAACCUCUUGCGGUCGCACUAGUGUGGAAUUCUCGGGUGUCAAGG
B3: ENSMUSG00000042529.296|Kcnj12 (ssRNA)
RNA: GGGAGUUCUACAGUCCGACGAUCGCUUCGAUAUCCGCAUGCUAUCCAGAGCAGGGUCUAGGGGCUCCUGCUCCCGGCUCAUCUCAGUGGCCUGAAGCAUUCAAAACUCUAGCCAGCCCCAUCCUCCUCCCUGCCAGAAUGGUCCAGUCCCUGGGCCCUGCUGGAGAGCAGCUCAAACUGCCUUUCAUCUCUGCCAAAGGCAGGCAGAUGCUGUAUUUUCAAAUUCUCCUGCCCUCUUUUCCCCUUUUUCCCUGUAUUUAUUUAUUGCUUGUGCUAAAGACCAAACUAGCCGCCCCCUUUAGUGCUCUUGCGGUCGCACUAGUGUGGAAUUCUCGGGUGUCAAGG
B4: ENSMUSG00000090935.16|Synj2bp (ssRNA)
RNA: GGGAGUUCUACAGUCCGACGAUCGCUUCGAUAUCCGCAUGCUAAUAUGAACGGACGGGUGGAUUAUUUAGUCACGGAGGAAGAGAUCAACCUGACGAGAGGACCUUCGGGUAAAUGGCCAAGAUCUGAAGAACCUGCUGCACCAAGAUGCUGUAGACCUCUUCCGUAAUGCGGGAUGUGCUGUGUCCCUGAGAGUACAGCACAGGUUACCAGUGCAGAAUGGACCUAUAGUACAUCGAGGUGAAGGAGAGCCAAGUGGAGUUCCUGUAGCUAUGGUGCUGCUACCAGUGUUUGCCCUCACCAUCUCUUGCGGUCGCACUAGUGUGGAAUUCUCGGGUGUCAAGG
B5: ENSMUSG00000061578.1096|Ksr2 (ssRNA)
RNA: GGGAGUUCUACAGUCCGACGAUCGCUUCGAUAUCCGCAUGCUAAGAAGGCUGGGGGAGCUUUCAGGGGUGUGGCCAGUUAUGUACAGAUGUGAAGCUGAGGUCUGAAGGAAAUGGAGGAAGUAGGAAGAUCAGACUGGUUGAAUUAGAAGUCUGUCACUCUAGGUGCUAAGUGACCUUGGACCCAGUCAGUUCUUGGAUUUCUGUUGUAGCCCAGGCUAGCCUCGAACCCUUGAUCCUCCUGUUCCUGGUAGAGAAACAGCCACUAAAUGGUGGGAUAGAAUGUGACUGCUCUAUCCCCGAUCCUCUUGCGGUCGCACUAGUGUGGAAUUCUCGGGUGUCAAGG
B6: ENSMUSG00000029636.193|Wasf3 (ssRNA)
RNA: GGGAGUUCUACAGUCCGACGAUCGCUUCGAUAUCCGCAUGCUAAGCCAGUUGCCCGGGCAGAGACCUGACUUCCCCUCUCCUGCCCUGAUCCUUUUUACCAAAUGGCGAUUCCAUAGUCCUGGCUGAGGCAGGGGCUCAAAGUCCAGUGUCUGCUUUGCAAUUCUGGAAGGACAGCUGCUUAUUUAAAUAAGUCUGUGAUAUCCGCAGGCUUGGGUUACAGGGAGGACCUUGCAGAGGGACCAGGACACUGCCUUCCCUUAGGUGCAUUAUUUACGUGGCCUGCAGCUCUUAAUAUCUCUCACCUCUUGCGGUCGCACUAGUGUGGAAUUCUCGGGUGUCAAGG
B7: ENSMUSG00000058297.31|Spock2|65:69;73:86;95:106;120:126;135:144;150:175 (ssRNA)
RNA: GGGAGUUCUACAGUCCGACGAUCGCUUCGAUAUCCGCAUGCUAACUUAGCAAAUGGAUCCGGAAGUCAGUGCGGAGGACCCUGGCUCCAGUGGGGGAGGACUGGGGACACACGCUACACACAUACACACAUAUGAGAACACACACAUACAUGUGAGAUGUGACACACACAUGUGAGAACACACAUACUGAGAACACACACACACACACACACACACACAUGUGAGUCACCCAAAGGUCCCUAUGUUAUUGAUUUUCAAAUGCACACUUUCACACACAAGGAUACACUAACAGACCAAAAUCAACUCUUGCGGUCGCACUAGUGUGGAAUUCUCGGGUGUCAAGG
B8: ENSMUSG00000058297.31|Spock2 (ssRNA)
RNA: GGGAGUUCUACAGUCCGACGAUCGCUUCGAUAUCCGCAUGCUAACUUAGCAAAUGGAUCCGGAAGUCAGUGCGGAGGACCCUGGCUCCAGUGGGGGAGGACUGGGGAGUGUGGCUUGUGUGUAUGUGUGAUAUGAGAUGUGUGUGUAUGAUGUGAGAUGUGAGUGUGUGAUGUGAGAUGUGUGUAUGUGAGAUGUGUGUGUGUGUGUGUGUGUGUGUGAUGUGAGUCACCCAAAGGUCCCUAUGUUAUUGAUUUUCAAAUGCACACUUUCACACACAAGGAUACACUAACAGACCAAAAUCAACUCUUGCGGUCGCACUAGUGUGGAAUUCUCGGGUGUCAAGG
B9: ENSMUSG00000058297.30|Spock2 (ssRNA)
RNA: GGGAGUUCUACAGUCCGACGAUCGCUUCGAUAUCCGCAUGCUACAGGCAACUUAGCAAAUGGAUCCGGAAGUCAGUGCGGAGGACCCUGGCUCCAGUGGGGGAGGACUGGGGAGUGUGGCUUGUGUGUAUGUGUGAUAUGAGAUGUGUGUGUAUGAUGUGAGAUGUGAGUGUGUGAUGUGAGAUGUGUGUAUGUGAGAUGUGUGUGUGUGUGUGUGUGUGUGUGAUGUGAGUCACCCAAAGGUCCCUAUGUUAUUGAUUUUCAAAUGCACACUUUCACACACAAGGAUACACUAACAGACCAACUCUUGCGGUCGCACUAGUGUGGAAUUCUCGGGUGUCAAGG

In all, about 9,900 sequences were measured (“r (bound/input frequency ratio)”: median about 0.7, highest 2% from about 6.5 on). What follows is part of a selection rich in the highest values, with near analogues and random picks from the rest.

Sequence of TDP-43 (Q13148 whole entry): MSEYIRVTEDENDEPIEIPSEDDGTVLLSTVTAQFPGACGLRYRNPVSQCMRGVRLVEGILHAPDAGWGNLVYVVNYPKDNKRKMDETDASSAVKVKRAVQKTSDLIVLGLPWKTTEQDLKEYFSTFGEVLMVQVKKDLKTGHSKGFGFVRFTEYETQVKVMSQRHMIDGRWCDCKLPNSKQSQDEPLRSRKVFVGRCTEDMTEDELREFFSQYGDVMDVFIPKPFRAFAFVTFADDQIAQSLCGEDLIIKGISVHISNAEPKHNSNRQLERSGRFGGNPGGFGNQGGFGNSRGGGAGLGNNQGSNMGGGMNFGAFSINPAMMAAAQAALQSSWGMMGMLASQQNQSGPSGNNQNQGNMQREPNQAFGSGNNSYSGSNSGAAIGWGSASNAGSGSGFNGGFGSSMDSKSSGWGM

This experiment has as its target TDP-43 (Homo sapiens, UniProt Q13148 1-414). Put plainly: RNA Bind-n-Seq with designed 260-mer pool; 25 mM Tris-HCl, 150 mM KCl, 3 mM MgCl2, BSA (printed 500 mg/mL), 20 units/mL SUPERase IN; pH not stated; 500 nM RNA pool, 1 h, 4 C; TDP-43 5, 50, 500 nM; high values mean tight binding. Particulars: protein: recombinant; tags: SBP (GST cleaved off with PreScission; pGEX-GST-SBP). In short, it runs like this:
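Duplicate measurements used two independent batches of recombinant SBP-tagged TDP-43, which was captured on streptavidin beads at 5, 50 or 500 nM. The beads were incubated with 500 nM of an in vitro-transcribed 260-nt 3′ UTR oligo pool for 1 h at 4 °C in 25 mM Tris-HCl, 150 mM KCl, 3 mM MgCl2, BSA and SUPERase IN. After washing, biotin elution, reverse transcription, PCR amplification and sequencing, binding was expressed as R: each oligo's normalized read abundance in the bound sample over its abundance in input.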
As to B1, the binding signal is 0.189 R (bound/input frequency ratio). As for B2, the figure is 0.367 R (bound/input frequency ratio); as for B3, 1.65 R (bound/input frequency ratio); as for B4, 0.983 R (bound/input frequency ratio). On to B5, for which the binding signal was 2.29 R (bound/input frequency ratio). As for B6, the figure is 0.437 R (bound/input frequency ratio); as for B7, 3.59 R (bound/input frequency ratio). Under B8 stands 8.63 R (bound/input frequency ratio); under B9, 8.87 R (bound/input frequency ratio).
